Measured values: PubChem BioAssay (NCI)
About 83,000 compounds went through this panel and 20% of them were active in at least one assay; those are over-represented in the sample as a whole.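 Cells were grown in 96-well plates and exposed to the test compound at a single concentration for 48 hours; results are reported as percent growth, with values below 10 considered active.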 The source made the active and inactive calls.

Tests used:
Assay in all cases: NCI-60 one-dose screen, 48 h (100 = growth as untreated, 0 = no growth, -100 = all killed)
Details in all cases: 10 µM unless noted
HCT-15 colon = test system: HCT-15 colon
HT29 colon = test system: HT29 colon
SNB-19 CNS = test system: SNB-19 CNS
U251 CNS = test system: U251 CNS
PC-3 prostate = test system: PC-3 prostate
SK-MEL-5 melanoma = test system: SK-MEL-5 melanoma
UACC-62 melanoma = test system: UACC-62 melanoma
LOX IMVI melanoma = test system: LOX IMVI melanoma
SK-MEL-2 melanoma = test system: SK-MEL-2 melanoma
EKVX NSCLC = test system: EKVX NSCLC
SN12C renal = test system: SN12C renal
UO-31 renal = test system: UO-31 renal
TK-10 renal = test system: TK-10 renal
ACHN renal = test system: ACHN renal
CAKI-1 renal = test system: CAKI-1 renal
A498 renal = test system: A498 renal
CCRF-CEM leukemia = test system: CCRF-CEM leukemia
MOLT-4 leukemia = test system: MOLT-4 leukemia
SK-MEL-28 melanoma = test system: SK-MEL-28 melanoma

Measured: growth

O=C(NNC(=S)Nc1ccccc1)c1cc2ccc1CCc1ccc(cc1)CC2
inactive: HCT-15 colon 40.2% | HT29 colon 76.1% | SNB-19 CNS 56.9% | U251 CNS 49.3% | PC-3 prostate 57.8% | SK-MEL-5 melanoma 43.8% | UACC-62 melanoma 55.9% | LOX IMVI melanoma 59.4% | SK-MEL-2 melanoma 74.5% | EKVX NSCLC 76.3% | SN12C renal 58.3% | UO-31 renal 82.2% | TK-10 renal 99.6% | ACHN renal 61.4% | CAKI-1 renal 63.8% | A498 renal 61% | CCRF-CEM leukemia 33.8% | MOLT-4 leukemia 57%

COc1cc(C(=O)/C=C/c2ccc3nc(-c4cc(F)cc(F)c4)sc3c2)cc(OC)c1OC
inactive: HCT-15 colon 99.5% | HT29 colon 95.9% | SNB-19 CNS 98.3% | U251 CNS 92.5% | PC-3 prostate 95.1% | SK-MEL-5 melanoma 118% | UACC-62 melanoma 95.6% | LOX IMVI melanoma 94.9% | SK-MEL-28 melanoma 106% | EKVX NSCLC 110% | SN12C renal 93% | UO-31 renal 88.8% | TK-10 renal 100% | ACHN renal 88.1% | CAKI-1 renal 104% | A498 renal 98.1% | MOLT-4 leukemia 103%

CCCCCCN1CSC(=S)N(CCCCCC)C1
inactive: HCT-15 colon 103% | HT29 colon 115% | SNB-19 CNS 106% | U251 CNS 103% | PC-3 prostate 83.6% | SK-MEL-5 melanoma 94.5% | UACC-62 melanoma 95.3% | LOX IMVI melanoma 91.8% | SK-MEL-2 melanoma 124% | EKVX NSCLC 91.7% | SN12C renal 104% | UO-31 renal 79.3% | TK-10 renal 111% | ACHN renal 109% | CAKI-1 renal 81.3% | A498 renal 94.2% | CCRF-CEM leukemia 88.2% | MOLT-4 leukemia 107%

O=C(O)/C=C/C(=O)c1ccc(Cl)cc1
inactive: HCT-15 colon 103% | HT29 colon 91.3% | SNB-19 CNS 111% | U251 CNS 100% | PC-3 prostate 106% | SK-MEL-5 melanoma 107% | UACC-62 melanoma 109% | LOX IMVI melanoma 105% | SK-MEL-2 melanoma 109% | EKVX NSCLC 114% | SN12C renal 112% | UO-31 renal 90.1% | TK-10 renal 105% | ACHN renal 106% | CAKI-1 renal 107% | A498 renal 107%

O=C(Nc1ccncc1)C(=O)c1cn(S(=O)(=O)c2ccccc2F)c2ccccc12
active: HT29 colon 7.48%
inactive: HCT-15 colon 31.7% | SNB-19 CNS 60.6% | U251 CNS 30.7% | PC-3 prostate 40.1% | SK-MEL-5 melanoma 13.5% | UACC-62 melanoma 32.3% | LOX IMVI melanoma 37% | SK-MEL-28 melanoma 61.5% | EKVX NSCLC 49.2% | SN12C renal 33.8% | UO-31 renal 52.9% | TK-10 renal 101% | ACHN renal 56.8% | A498 renal 49.7% | MOLT-4 leukemia 39.1%

COc1cc(/C=C/C(=O)/C=C/c2cc(OC)c3c(c2)OCO3)cc2c1OCO2
active: HT29 colon 6.92%
inactive: HCT-15 colon 69.1% | SNB-19 CNS 80.3% | U251 CNS 45.1% | PC-3 prostate 83.7% | SK-MEL-5 melanoma 80.9% | UACC-62 melanoma 75.1% | LOX IMVI melanoma 54% | SK-MEL-28 melanoma 119% | EKVX NSCLC 95.9% | SN12C renal 85.4% | UO-31 renal 88.1% | TK-10 renal 136% | ACHN renal 102% | CAKI-1 renal 92.6% | A498 renal 117% | MOLT-4 leukemia 91.2%

O=C(Nc1ccncc1)C(=O)c1cn(S(=O)(=O)c2ccc(Br)cc2)c2ccccc12
inactive: HCT-15 colon 31% | HT29 colon 11.6% | SNB-19 CNS 64.6% | U251 CNS 42.7% | PC-3 prostate 68.4% | SK-MEL-5 melanoma 14.5% | UACC-62 melanoma 38.3% | LOX IMVI melanoma 41.6% | SK-MEL-28 melanoma 60.6% | EKVX NSCLC 44.5% | SN12C renal 46.3% | UO-31 renal 52.7% | TK-10 renal 98.2% | ACHN renal 58% | CAKI-1 renal 40.6% | A498 renal 47.3% | MOLT-4 leukemia 44.3%

C=C1CCC[C@]2(C)CCC[C@H](C)[C@@H](OC(C)=O)[C@@H]3OC(=O)C(=C)[C@@H]3C[C@H]1O2
inactive: HCT-15 colon 65.9% | HT29 colon 67.8% | SNB-19 CNS 88.9% | U251 CNS 72.5% | PC-3 prostate 53% | SK-MEL-5 melanoma 72.7% | UACC-62 melanoma 58% | LOX IMVI melanoma 72.2% | SK-MEL-28 melanoma 95.2% | EKVX NSCLC 77.3% | SN12C renal 68.5% | UO-31 renal 87.1% | TK-10 renal 109% | ACHN renal 80.1% | CAKI-1 renal 69.4% | A498 renal 68.7% | MOLT-4 leukemia 64%

C=C1C(=O)O[C@H]2[C@H]1CC/C(Cn1cc(CNC(=O)/C=C/c3c[nH]c4ccccc34)nn1)=C\CC[C@@]1(C)O[C@@H]21
inactive: HCT-15 colon 94.4% | HT29 colon 92.4% | SNB-19 CNS 91.5% | U251 CNS 94.3% | PC-3 prostate 95.3% | SK-MEL-5 melanoma 83.8% | UACC-62 melanoma 87.6% | LOX IMVI melanoma 67.3% | SK-MEL-2 melanoma 90.9% | EKVX NSCLC 99.5% | SN12C renal 88.4% | UO-31 renal 92.6% | TK-10 renal 123% | ACHN renal 94% | CAKI-1 renal 88.9% | A498 renal 98.9% | MOLT-4 leukemia 89.5%
active: CCRF-CEM leukemia 1.25%

COc1ccc(Nc2ncccc2C(=O)NCc2cn(Cc3cccc(Oc4ccccc4)c3)nn2)cc1
inactive: HCT-15 colon 32.2% | HT29 colon 12.6% | SNB-19 CNS 61.2% | U251 CNS 46.2% | PC-3 prostate 54.7% | SK-MEL-5 melanoma 16.3% | UACC-62 melanoma 35.3% | LOX IMVI melanoma 47.7% | SK-MEL-28 melanoma 63.3% | EKVX NSCLC 40.1% | SN12C renal 47.5% | UO-31 renal 40.9% | TK-10 renal 76.3% | ACHN renal 51.2% | CAKI-1 renal 42.3% | A498 renal 27.5% | MOLT-4 leukemia 48%

O=C1NN(C(=O)c2ccc(Cl)cc2)C(c2ccccc2)=N/C1=C\c1cn(-c2ccccc2)nc1-c1ccccc1
inactive: HCT-15 colon 92.6% | HT29 colon 87.8% | SNB-19 CNS 90.7% | U251 CNS 92.4% | PC-3 prostate 94.8% | SK-MEL-5 melanoma 79.9% | UACC-62 melanoma 91% | LOX IMVI melanoma 97.6% | SK-MEL-28 melanoma 94.8% | EKVX NSCLC 81.4% | SN12C renal 93.2% | UO-31 renal 90.6% | TK-10 renal 102% | ACHN renal 98.5% | CAKI-1 renal 80.4% | A498 renal 69% | MOLT-4 leukemia 98.6%

Cc1ccc(S(=O)(=O)n2cc(C(=O)C(=O)Nc3ccncc3)c3ccccc32)cc1
active: HT29 colon 6.07%
inactive: HCT-15 colon 24.9% | SNB-19 CNS 45.7% | U251 CNS 33.7% | PC-3 prostate 55.1% | SK-MEL-5 melanoma 11.2% | UACC-62 melanoma 32.4% | LOX IMVI melanoma 45.2% | SK-MEL-28 melanoma 52% | EKVX NSCLC 55.8% | SN12C renal 39.8% | UO-31 renal 43.1% | TK-10 renal 87.9% | ACHN renal 52.3% | CAKI-1 renal 42.1% | A498 renal 74.1% | MOLT-4 leukemia 50.7%

COc1ccc(Nc2ncccc2C(=O)NCc2cn(Cc3cccc(Oc4ccccc4)c3)nn2)c(OC)c1
inactive: HCT-15 colon 26.1% | SNB-19 CNS 44.5% | U251 CNS 30.2% | PC-3 prostate 43.9% | SK-MEL-5 melanoma 23% | UACC-62 melanoma 33.9% | LOX IMVI melanoma 48.4% | SK-MEL-28 melanoma 61.8% | EKVX NSCLC 46.5% | SN12C renal 33.7% | UO-31 renal 48% | TK-10 renal 64.5% | ACHN renal 48% | CAKI-1 renal 44.8% | MOLT-4 leukemia 40%
active: HT29 colon 3.15% | A498 renal -3.05%

O=C(CSc1nc2ccccc2[nH]1)c1ccc(N2CCOCC2)cc1
inactive: HCT-15 colon 99.4% | HT29 colon 113% | SNB-19 CNS 98.7% | U251 CNS 103% | PC-3 prostate 100% | SK-MEL-5 melanoma 105% | UACC-62 melanoma 97.1% | LOX IMVI melanoma 94.8% | SK-MEL-2 melanoma 113% | EKVX NSCLC 80.4% | SN12C renal 105% | UO-31 renal 85.5% | TK-10 renal 118% | ACHN renal 105% | CAKI-1 renal 99% | A498 renal 85.8% | CCRF-CEM leukemia 103% | MOLT-4 leukemia 135%

CCn1c2ccccc2c2cc(NC(=O)Nc3ccc([N+](=O)[O-])cc3C)ccc21
active: CAKI-1 renal -4.18% | CCRF-CEM leukemia 9.61%
inactive: HCT-15 colon 25.5% | HT29 colon 17.9% | SNB-19 CNS 66.6% | U251 CNS 31.5% | PC-3 prostate 19.2% | SK-MEL-5 melanoma 48.1% | UACC-62 melanoma 38.9% | LOX IMVI melanoma 39.2% | SK-MEL-2 melanoma 53% | EKVX NSCLC 62.3% | SN12C renal 55.6% | UO-31 renal 23.6% | TK-10 renal 53.8% | ACHN renal 31.9% | A498 renal 65.7% | MOLT-4 leukemia 17.9%

COc1ccc(-c2c(N)n[nH]c2-c2cc3c(c(OC)c2OC)OCO3)cc1
inactive: HCT-15 colon 101% | HT29 colon 103% | SNB-19 CNS 104% | U251 CNS 94.1% | PC-3 prostate 101% | SK-MEL-5 melanoma 110% | UACC-62 melanoma 82.9% | LOX IMVI melanoma 95% | SK-MEL-28 melanoma 104% | EKVX NSCLC 92.4% | SN12C renal 92.5% | UO-31 renal 84% | TK-10 renal 101% | ACHN renal 96.9% | CAKI-1 renal 94.4% | A498 renal 75.7% | MOLT-4 leukemia 96.5%

COc1ccc(-c2ccc(C)n2-c2ccc(-c3nc4ccccc4s3)cc2)cc1
inactive: HCT-15 colon 96.5% | HT29 colon 92% | SNB-19 CNS 91.9% | U251 CNS 90% | PC-3 prostate 91.6% | SK-MEL-5 melanoma 102% | UACC-62 melanoma 86.1% | LOX IMVI melanoma 88.3% | SK-MEL-28 melanoma 113% | EKVX NSCLC 78% | SN12C renal 86.6% | UO-31 renal 86.6% | TK-10 renal 119% | ACHN renal 90.9% | CAKI-1 renal 76% | A498 renal 65.7% | MOLT-4 leukemia 81.8%

COc1cc(/C=N\NC(=O)CN2CCN(c3cc4c(cc3F)c(=O)c(C(=O)N/N=C/c3cc(OC)c(OC)c(OC)c3)cn4C3CC3)CC2)cc(OC)c1OC
inactive: HCT-15 colon 101% | SNB-19 CNS 19.1% | EKVX NSCLC 55.2% | UO-31 renal 71.8% | TK-10 renal 64.2% | ACHN renal 93.7% | CAKI-1 renal 77.7% | A498 renal 46.6%
active: HT29 colon 4.47% | U251 CNS 2.13% | PC-3 prostate -19.8% | SK-MEL-5 melanoma -15.4% | UACC-62 melanoma -34.7% | LOX IMVI melanoma -67.1% | SK-MEL-2 melanoma -26.2% | SN12C renal -25.8% | CCRF-CEM leukemia 4.32% | MOLT-4 leukemia 0.748%
